{
  "source": "PubChem BioAssay AID2284136",
  "about": "(EPA ToxCast)",
  "note": "Active and inactive are the calls of the source. The calls were made as follows: active = hit-call score of the fitted dose curve at least 0.9, where 1 is the maximum; inactive = score below 0.9.",
  "data": [
    {"target": "Tyrosine-protein phosphatase non-receptor type 11 (Homo sapiens) (UniProt Q06124)", "sequence (Q06124 whole entry, looked up)": "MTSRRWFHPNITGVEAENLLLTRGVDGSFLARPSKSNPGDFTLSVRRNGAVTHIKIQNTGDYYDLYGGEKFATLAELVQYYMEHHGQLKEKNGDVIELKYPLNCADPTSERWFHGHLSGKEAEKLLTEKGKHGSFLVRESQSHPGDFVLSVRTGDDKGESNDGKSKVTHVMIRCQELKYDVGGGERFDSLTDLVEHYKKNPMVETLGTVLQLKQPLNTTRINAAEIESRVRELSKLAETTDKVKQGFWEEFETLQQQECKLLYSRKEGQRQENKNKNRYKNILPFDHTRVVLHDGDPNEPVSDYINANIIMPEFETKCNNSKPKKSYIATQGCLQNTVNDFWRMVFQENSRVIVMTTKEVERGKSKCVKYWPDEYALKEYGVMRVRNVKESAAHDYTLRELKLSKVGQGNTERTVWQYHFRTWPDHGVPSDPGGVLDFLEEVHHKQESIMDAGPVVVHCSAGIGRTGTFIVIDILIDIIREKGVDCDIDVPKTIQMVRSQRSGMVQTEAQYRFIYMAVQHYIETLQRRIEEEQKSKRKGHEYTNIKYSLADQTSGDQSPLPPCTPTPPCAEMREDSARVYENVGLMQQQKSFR", "assay": "ERF_FR_ENZ_hPTPN11: Eurofins (ERF) Enzymatic Assay for human Phosphatase Receptor (PTPN11/SHP2)", "method": "ERF_FR_ENZ_hPTPN11 is a biochemical, single-readout assay that uses extracted gene-proteins in a cell-free assay. Measurements were taken 0.5 hour after chemical dosing in a 96-well plate. See SHP2 Human Phosphatase Enzymatic Assay, PhosphataseProfiler.ERF_FR_ENZ_hPTPN11 is an assay component calculated from the ERF_FR_ENZ_hPTPN11 assay. It is designed to measure enzyme activity using a type of enzyme reporter as detected by fluorescence intensity with spectrophotometry technology.Data from the assay component ERF_FR_ENZ_hPTPN11 was analyzed at the assay endpoint, ERF_FR_ENZ_hPTPN11, in the positive analysis fitting direction relative to DMSO as the negative control and baseline of activity. Using a type of enzyme reporter, loss-of-signal activity can be used to understand changes in enzymatic activity as they relate to gene PTPN11. To generalize the intended target to other relatable targets, this assay endpoint is annotated to the phosphatase intended target family, where the subfamily is protein tyrosine phosphatase.\nHuman recombinant phosphatase PTPN11 (SHP-2) expressed in E. coli is used. Test compound and/or vehicle is preincubated with 45 ng/ml enzymeo for 15 minutes at 37 C in modified HEPES buffer pH 7.2. The reaction is initiated by addition of 100 uM DiFMUP for 60 minutes. Determination of the amount of DiFMU formed is read spectrofluorimetrically at 358 nm/450 nm. […]", "values": [
      {"smiles": "O=C(/C=C/c1ccc(O)cc1)CC(=O)/C=C/c1ccc(O)cc1", "AC50": "0.28 nM (active)"}
    ]}
  ]
}
